A number with no mark means an inactive call. The source made the active and inactive calls. The rule behind the calls is not given here.
Experiment: displacers of FITC-Bim-BH3 from Bcl-B – biochemical, fluorescence polarization, Bim-BH3 peptide, counter-screen for TR3-derived Bcl-B inhibitor project, dose response (AID 1244)
Conditions: Bcl-B/FITC-Bim-BH3 peptide binding

Row | SMILES | EC50
1 | Cc1cc(C)nc(/N=C(/N)Nc2cccc(N)c2)n1 | > 25 µM
2 | Cc1ccc(C)n1-c1ccc(Br)cc1C(=O)O | 0.48 µM (active)
